Records with an inconclusive call do not appear. Calls of active or inactive are those of the source. Unless noted, the call rests on the fitted dose curve; in most records, active means well fitted cell-killing curve with a large enough effect; inconclusive means small, poorly fitted or top-dose-only effect, or effect the other way; inactive means no such curve, though single readings can be large or run the other way.
Assays:
[1] = Quantitative High-Throughput drug screen in 47 multiple myeloma cell lines against the NCATS MIPE library collection: KMS28PE_JCRB cell viability assay (AID 1918983); further: nearly all actives have a fitted effect of over 35% in size
Method in brief: (§1)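 ATP-based CellTiter-Glo luminescence after 48 h drug exposure (37 °C, 5% CO2) of 500 myeloma cells per well. DMSO-only wells set 100% viability, media-only wells 0%; MIPE 4.0 library added by pin tool.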

[2] = Quantitative High-Throughput drug screen in 47 multiple myeloma cell lines against the NCATS MIPE library collection: KMS34_JCRB cell viability assay (AID 1918985); further: nearly all actives have a fitted effect of over 40% in size
Method in brief: as §1

[3] = Quantitative High-Throughput drug screen in 47 multiple myeloma cell lines against the NCATS MIPE library collection: OCIMY7_PLB cell viability assay (AID 1918987); further: nearly all actives have a fitted effect of over 65% in size
Method in brief: as §1

[4] = Quantitative High-Throughput drug screen in 47 multiple myeloma cell lines against the NCATS MIPE library collection: OPM1_PLB cell viability assay (AID 1918989); further: nearly all actives have a fitted effect of over 40% in size
Method in brief: as §1

[5] = Quantitative High-Throughput drug screen in 47 multiple myeloma cell lines against the NCATS MIPE library collection: U266_ATCC cell viability assay (AID 1919864); further: nearly all actives have a fitted effect of over 35% in size
Method in brief: as §1

[6] = Quantitative High-Throughput drug screen in 47 multiple myeloma cell lines against the NCATS MIPE library collection: XG6_PLB cell viability assay (AID 1919865); further: nearly all actives have a fitted effect of over 40% in size
Method in brief: as §1

[7] = Quantitative High-Throughput drug screen in 47 multiple myeloma cell lines against the NCATS MIPE library collection: XG1_PLB cell viability assay (AID 1919866); further: nearly all actives have a fitted effect of over 35% in size
Method in brief: as §1

[8] = Quantitative High-Throughput drug screen in 47 multiple myeloma cell lines against the NCATS MIPE library collection: VP6_DJ cell viability assay (AID 1919867); further: nearly all actives have a fitted effect of over 40% in size
Method in brief: as §1

[9] = Quantitative High-Throughput drug screen in 47 multiple myeloma cell lines against the NCATS MIPE library collection: PCM6_Riken cell viability assay (AID 1919870); further: nearly all actives have a fitted effect of over 30% in size
Method in brief: as §1

[10] = Quantitative High-Throughput drug screen in 47 multiple myeloma cell lines against the NCATS MIPE library collection: RPMI8226_ATCC cell viability assay (AID 1919871); further: nearly all actives have a fitted effect of over 30% in size
Method in brief: as §1

[11] = Quantitative High-Throughput drug screen in 47 multiple myeloma cell lines against the NCATS MIPE library collection: KMS11_JCRBsus cell viability assay (AID 1919873); further: nearly all actives have a fitted effect of over 50% in size
Method in brief: as §1

[12] = Quantitative High-Throughput drug screen in 47 multiple myeloma cell lines against the NCATS MIPE library collection: KMS28BM_JCRB cell viability assay (AID 1919874); further: nearly all actives have a fitted effect of over 35% in size
Method in brief: as §1

[13] = qHTS drug screen for cell cycle checkpoint inhibitors in PARPi-resistant BRCA-mutant ovarian cancer cell lines. (AID 1963452; calls by dose curve); conditions: PEO1/OlaR viability, CellTiter-Glo luminescence, 96 h; for Z-AUC: stronger effect = lower value
Method in brief: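 PEO1, PEO4 and PEO1/OlaR ovarian cancer cells, 600 per well, exposed 96 h at 37C to a dilution series. Viability read by CellTiter-Glo luminescence, normalized to DMSO and empty wells; activity summarized as Z-AUC.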

[14] = Quantitative High-Throughput drug screen in 47 multiple myeloma cell lines against the NCATS MIPE library collection: OCIMY5_PLB cell viability assay (AID 1918988); further: nearly all actives have a fitted effect of over 65% in size
Method in brief: as §1

[15] = Quantitative High-Throughput drug screen in 47 multiple myeloma cell lines against the NCATS MIPE library collection: SKMM1_PLB cell viability assay (AID 1919863); conditions: SKMM1 myeloma viability, CellTiter-Glo ATP, 48 h; viability: stronger effect = lower value; further: nearly all actives have a fitted effect of over 35% in size
Method in brief: as §1

[16] = Quantitative High-Throughput drug screen in 47 multiple myeloma cell lines against the NCATS MIPE library collection: UTMC2_PLB cell viability assay (AID 1919868); conditions: CellTiter-Glo ATP luminescence, 48 h; viability (% of DMSO control): at 45.8 µM (top of the series) unless noted; further: nearly all actives have a fitted effect of over 55% in size
Method in brief: as §1

[17] = Quantitative High-Throughput drug screen in 47 multiple myeloma cell lines against the NCATS MIPE library collection: PE2_PLB cell viability assay (AID 1919869); further: nearly all actives have a fitted effect of over 35% in size
Method in brief: as §1

[18] = Quantitative High-Throughput drug screen in 47 multiple myeloma cell lines against the NCATS MIPE library collection: OPM2_DSMZ cell viability assay (AID 1919872); further: nearly all actives have a fitted effect of over 30% in size
Method in brief: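 Viability readout: CellTiter-Glo luminescence following 5 min room-temperature incubation with reagent. Prior exposure: 48 h, 37C, humidified 5% CO2, 500 cells per well.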

[19] = qHTS for identification of novel therapeutic agents for treatment of microphthalmiaassociated transcription factor (MiT) renal cell carcinoma (RCC) (AID 1963991; calls by dose curve); conditions: CellTiter-Glo, 48 h; for Potency: active = Z-AUC below -0.8 in all three lines; for z-score: stronger effect = lower value
Method in brief: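 Three TFE3-fusion RCC lines (UOK109, UOK124, UOK145), 500 cells/well in complete medium, were treated with MIPE 4.0 compounds for 48 hours at 37 C. Viability was by CellTiter-Glo luminescence, normalized to DMSO (100%) and empty wells (0%); curves fitted over 11 concentrations.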

[20] = measured here: PEO1 parental Z-AUC
[21] = TFE3-RCC UOK109 viability, measured here: UOK109 Z-AUC
[22] = TFE3-RCC viability, measured here: UOK124 Z-AUC
[23] = TFE3-RCC viability, measured here: UOK145 Z-AUC
Potency means the concentration at half of the fitted maximal effect.

N#CCNC(=O)c1ccc(-c2ccnc(Nc3ccc(N4CCOCC4)cc3)n2)cc1
0.613: Z-AUC ([13]; measured here: PEO4 Z-AUC)
inactive: Z-AUC [13] -0.322
0.159: Z-AUC [13, 20]
active: Potency [1] 18700 nM | Potency [2] 4690 nM | Potency [3] 5260 nM | Potency [4] 11800 nM | Potency [5] 18700 nM | Potency [6] 2640 nM | Potency [7] 5260 nM | Potency [8] 3720 nM | Potency [9] 3320 nM | Potency [10] 16600 nM | Potency [11] 7430 nM | Potency [12] 7430 nM

COCCn1c2c([n+](Cc3cnccn3)c1C)C(=O)c1ccccc1C2=O
-3.55: z-score [19, 21]
-3.42: z-score [19, 22]
-3.48: Z-AUC ([13]; measured here: PEO4 Z-AUC)
-3.23: z-score [19, 23]
active: Potency [1] 26.4 nM | Potency [2] 5.3 nM | Potency [14] 7.4 nM | Potency [4] 29.6 nM | Potency [15] 37.2 nM | Potency [5] 5.9 nM | Potency [6] 20.9 nM | Potency [7] 7.4 nM | Potency [8] 14.8 nM | Potency [16] 41.8 nM | Potency [17] 18.7 nM | Potency [9] 23.5 nM | Potency [10] 23.5 nM | Potency [18] 59 nM | Potency [11] 13.2 nM | Potency [12] 14.8 nM | Potency [13] 49 nM | Potency ([19]; TFE3-RCC UOK109 viability) 83.3 nM
-3.26: Z-AUC [13, 20]

CC1(C)CCC(c2ccc(Cl)cc2)=C(CN2CCN(c3ccc(C(=O)NS(=O)(=O)c4ccc(N[C@H](CCN5CCOCC5)CSc5ccccc5)c(S(=O)(=O)C(F)(F)F)c4)cc3)CC2)C1
inactive: Z-AUC [13] -0.481
-0.554: Z-AUC [13, 20]
active: Potency [1] 469 nM | Potency [2] 9350 nM | Potency [3] 1 nM | Potency [14] 37.2 nM | Potency [4] 5260 nM | Potency [5] 14800 nM | Potency [6] 11800 nM | Potency [7] 16600 nM | Potency [8] 372 nM | Potency [16] 93.5 nM | Potency [17] 2640 nM | Potency [9] 26.4 nM | Potency [10] 2960 nM | Potency [18] 18700 nM | Potency [12] 332 nM
-1.15: Z-AUC ([13]; measured here: PEO4 Z-AUC)

CCn1nnc2c(N3CCOCC3)nc(-c3ccc(NC(=O)Nc4ccc(C(=O)N5CCN(C)CC5)cc4)cc3)nc21
-1.65: Z-AUC ([13]; measured here: PEO4 Z-AUC)
inactive: Z-AUC [13] -0.869
-1.28: z-score [19, 21]
-1.94: z-score [19, 23]
-1.68: z-score [19, 22]
active: Potency [1] 5.9 nM | Potency [2] 148 nM | Potency [3] 3720 nM | Potency [14] 469 nM | Potency [4] 5.9 nM | Potency [15] 59 nM | Potency [16] 5.3 nM | Potency [9] 33.2 nM | Potency [10] 52.6 nM | Potency [18] 93.5 nM | Potency [11] 23.5 nM | Potency [12] 4.2 nM | Potency ([19]; TFE3-RCC UOK109 viability) 526 nM
-1.58: Z-AUC [13, 20]

Source: PubChem BioAssay (NCATS)
